# Pf Dd2 inh: inhibitors of Plasmodium falciparum Dd2 growth; AID 1347417; 120,000 tested, 4.3% active; Potency, µM (titrated, usually from 28.9 µM), inactives show at the highest dose activity, negative = inhibition, most hits filed as inhibitors; P. falciparum Dd2 growth, SYBR Green, 72 h; active = well fitted inhibition curve with a large enough effect;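 note: plate controls were DMSO vehicle for no effect and reference drug for full effect; nearly all actives have a fitted effect of over 65% in size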
#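 Readout: SYBR Green fluorescence, 485 nm excitation, 535 nm emission, after ~16 h lysis at 37C. Before that, Dd2-infected red cells (2.5% hematocrit) grew 72 h with compound, 29 uM top final concentration.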
# Active calls of the source: *; i = inactive; [ ] = another dose, or the depositor's remark. This excerpt belongs to a sample that is enriched for hits. Potency is the fitted concentration of half-maximal effect.
SMILES,Pf Dd2 inh
Cc1ccc(CSCC(=O)N2CCN(c3cc(Cl)ccc3C)CC2)cc1,i
O=C(NC[C@H]1OC[C@@H](NCc2ncc[nH]2)[C@@H]1O)C1CCCC1,-2%[44.1 µM]
COc1ccccc1-c1[nH]nc2ncc(C(=O)N3CCC(c4ccccc4)CC3)nc12,14µM*
CN(Cc1ccccc1)C(=O)CC1CCN(C(=O)c2ccncc2)C1 (stereo not given),i
CCN(CC)C(=O)CCC1CCN(C(=O)c2ccccc2F)CC1,1%
O=C(Cn1c(-c2cccs2)cc2cc(F)ccc21)NCCCN1CCN(c2ccc(F)cc2)CC1,6.3µM*
CC(C)c1cc(C(=O)NCc2cccnc2Oc2cccc(C(F)(F)F)c2)n[nH]1,-12%
CCCCNC(=O)CCc1c(C)nc2c(c(C)nn2-c2ccccc2)c1C,-23%
CCc1ccc2nc(N(Cc3cccnc3)C(=O)c3cccs3)sc2c1,3.2µM*
CCOc1ccc(N2CC(NC(=O)Cc3cccs3)CC2=O)cc1 (stereo not given),i
Cc1ccc(-c2nnc(Nc3ccc(O)cc3)c3ccccc23)cc1S(=O)(=O)N1CCOCC1,8.9µM*
O=C(NC1CCCCC1)N[C@H]1[C@H](O)[C@@H](N2CCN(c3ccccc3)CC2)[C@@H]2OC[C@H]1O2,-15%[44.1 µM]
COc1cc2nc(Nc3cccc(F)c3)nc(N)c2cc1OC,2.2µM*
COc1ccc2c(c1)c1c(c(=O)n(-c3ccc(F)c(Cl)c3)c(=O)n1Cc1ccccc1F)n2C,16%
O=C(CC1CCN(C(=O)C2CCCC2)C1)N1CCOCC1 (stereo not given),5%
Cc1ccc(-n2nc3c(N4CCC(C(=O)NC5CCCCC5)CC4)nnc(C)c3c2C)cc1,10%
Cc1ccc(CN2CCC(CNc3nccc(-c4ccccn4)n3)CC2)o1,i
Cc1ccc(C(=O)N2CCC3(CC2)NC(=O)N(c2ccc(F)cc2)N3)s1,i
O=C1NCc2ccccc2CC12CCCN2Cc1ccc(Cl)cc1 (stereo not given),-13%
CC(C)Cc1cc(C(=O)N[C@H](C2CCNCC2)C2CC(O)C2)nc(N)n1 (stereo not given in full),3%
COc1cc(CNCC2CCOCC2)ccc1OCC(O)CN(C)C1CCCCC1 (stereo not given),13µM*
O=C(Nc1ccc(Cl)cc1Cl)c1cn2c(n1)CN(C(=O)c1cccnc1)CC2,-26%
Cc1ccsc1C(=O)N1CCCC(c2noc(COc3ccccc3F)n2)C1 (stereo not given),9%
Oc1c(C(Nc2ccccn2)c2ccccc2F)ccc2cccnc12 (stereo not given),1.1µM*
COc1ccc(N2CCN(CC(O)COc3ccccc3C(C)(C)C)CC2)cc1 (stereo not given),10%
SMILES,Pf Dd2 inh
CCOc1cccc(CNC(=O)c2noc(-c3ccc(F)cc3)n2)c1,31%
O=C(NC(=O)c1ccc(F)cc1)Nc1ccc(-c2cc(C(F)(F)F)nn2-c2ccccc2)cc1,27%
CCC(c1ccccc1)N1Cc2cc(NS(=O)(=O)c3ccc(Cl)cc3)ccc2OC(C)C1=O (stereo not given),-15%
COc1ccc2[nH]c(C(=O)N3CCCN(S(=O)(=O)c4ccccc4)CCC(=O)NCC3)cc2c1,13µM*
Cn1ccnc1C(=O)N1CC(F)(F)C[C@H]1c1nc(C2CC2)no1,22%
CCCN(C)c1nccnc1OC1CCN(C(=O)C(C)C)C1 (stereo not given),-24%
CN(CC1CCOC1)S(=O)(=O)c1ccc(F)cc1 (stereo not given),50%[5.79 µM]
COc1ccc(CN2CC3(C2)C(=O)N(Cc2ccc(C)o2)C(=O)[C@@H]2C[C@@H](O)CN23)c2ccccc12,10µM*
Cc1cc(NC(=O)CN2C(=O)NC(c3ccc(Cl)cc3)C3=C2COC3=O)no1 (stereo not given),i
CC(=O)NCCCC(=O)N1CCC2(CC1)CN(C(=O)NC(C)C)Cc1ccccc1O2,10%
O=C(c1ccc(NCc2ccncc2)cc1)N1CCCC2(CCNCC2)CC1,-13%
O=C(COc1ccc(F)cc1)N1CCC2(CC1)NC(=O)N(c1ccc(F)cc1)N2,i
Cc1ncoc1C(=O)N1CC(F)(F)C[C@H]1c1nc(C2CC2)no1,-4%
COCCNC(=O)CSc1c2c(nc3cc(Cl)ccc13)CCCC2,-23%
Cc1noc(C)c1CCC(=O)N1CC[C@@H](NC(=O)c2cnccn2)[C@H](O)C1,-11%
COc1ccc(S(=O)(=O)N(CC(=O)NCc2ccccc2)c2ccc(C)cc2)cc1OC,15%
CC1=C[C@@H](CO)[C@H](C(C)C)C[C@H]1CC(=O)NCc1cccnc1,3%[44.1 µM]
COc1ccc(CN2C(=O)CO[C@H]3CN(Cc4ccccc4Cl)C[C@H]32)cc1,i
COCCN1C(=O)[C@H]2CN(Cc3ccc(F)c(F)c3)C[C@H]2C1=O,-2%
CN1CC(=O)N(C2CCCNCC2)Cc2c(NCc3cccs3)ncnc21 (stereo not given),-10%
CC(=O)N1CCC(NC(=O)c2nc(-c3ccccc3)cc3[nH]ccc23)CC1,i
COC(=O)[C@@H]1Cc2c([nH]c3ccccc23)[C@H]2C[C@H](N3CCCCC3)C[C@@H](c3ccccc3F)N21,1.4µM*
COc1ccccc1-c1nc(COC(=O)C2=CN(Cc3ccccc3)S(=O)(=O)N=C2C)no1,i
COC(=O)C1=C(C)N=C2SC=C(CC(=O)N3CCCCC3)N2C1c1ccc(Cl)cc1 (stereo not given),-15%
CCOc1ccc2c(n1)CCN(C(=O)c1ccccn1)C2,38%
SMILES,Pf Dd2 inh
c1ccc(-c2ccc3ncc(Nc4cccnc4)n3n2)cc1,1.6µM*
Cc1cnc(C(=O)NC2C[C@H]3CC[C@@H](C2)N3C(=O)c2ccc(C)c(C)c2)cn1 (stereo not given in full),i
c1ccc(N2CCN(Cc3cccn3-c3nnc(N4CCN(C5CCCCC5)CC4)s3)CC2)cc1,-1%
COc1ccccc1NC(=O)N1CCc2cc(OC)c(OC)cc2C1CNC(=O)CC(C)C (stereo not given),i
CC(C)c1ccc(NC(=O)c2ccc(F)c(S(=O)(=O)N3CCCC3)c2)cc1,-24%
COc1cccc(CN2CCc3nn(C)c(=O)n3CC2)c1OC,40%
CCN(c1ccc2c(c1)OCO2)C1CN(C(=O)OC(C)(C)C)C1,-14%
CC(Cc1ccncc1)Nc1nccc(-c2cnn(-c3ccccc3)c2)n1 (stereo not given),8.9µM*
Cc1ccc(-c2cc(-c3cccnc3)c3cncn3c2)cn1,i
O=C(c1ccccc1Cl)N1CCC(n2c(=O)[nH]c3ccccc32)CC1,-1%
COC[C@H]1NC(=O)CC[C@H]1C(=O)Nc1ccc2c(c1)OCCO2,10%
Cc1ccc(NC(=O)N(Cc2ccc3c(c2)OCO3)C2CCN(Cc3ccccc3)CC2)cc1C,-28%
CCN1CCN(c2cc3c(cc2F)c(=O)c(S(=O)(=O)c2ccccc2)cn3C)CC1,-5%
Cn1nccc1CN1CCC2(C1)NC(=O)c1ccccc1O2 (stereo not given),-4%[44.1 µM]
CCCCN(CC)CCCNC(=O)Cn1ncc2c3ccccc3n(Cc3ccccc3F)c2c1=O,4µM*
COC1CN(C2CCN(C(=O)c3ccoc3)CC2)C12CCOCC2 (stereo not given),-24%

# From PubChem
